Data published in paper PMC4336329 (PLoS ONE, 2015).
Hit rate of the full screen: of about 310,000 compounds, about 14,000 (4.5%) showed an effect of 50% or more. The effect is printed as a negative number. The entries come from a sample that favours strong results as a whole.

These molecules were tested against human ether-à-go-go-related gene (hERG) potassium channel (human, UniProt Q12809) (assay: primary screen, population patch clamp on CHO cells stably expressing hERG; higher = less effect of the substance).
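Also: peak tail current of the secondary pulse compared with the same well before compound.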

Sequence of human ether-à-go-go-related gene (hERG) potassium channel (Q12809 whole entry, looked up): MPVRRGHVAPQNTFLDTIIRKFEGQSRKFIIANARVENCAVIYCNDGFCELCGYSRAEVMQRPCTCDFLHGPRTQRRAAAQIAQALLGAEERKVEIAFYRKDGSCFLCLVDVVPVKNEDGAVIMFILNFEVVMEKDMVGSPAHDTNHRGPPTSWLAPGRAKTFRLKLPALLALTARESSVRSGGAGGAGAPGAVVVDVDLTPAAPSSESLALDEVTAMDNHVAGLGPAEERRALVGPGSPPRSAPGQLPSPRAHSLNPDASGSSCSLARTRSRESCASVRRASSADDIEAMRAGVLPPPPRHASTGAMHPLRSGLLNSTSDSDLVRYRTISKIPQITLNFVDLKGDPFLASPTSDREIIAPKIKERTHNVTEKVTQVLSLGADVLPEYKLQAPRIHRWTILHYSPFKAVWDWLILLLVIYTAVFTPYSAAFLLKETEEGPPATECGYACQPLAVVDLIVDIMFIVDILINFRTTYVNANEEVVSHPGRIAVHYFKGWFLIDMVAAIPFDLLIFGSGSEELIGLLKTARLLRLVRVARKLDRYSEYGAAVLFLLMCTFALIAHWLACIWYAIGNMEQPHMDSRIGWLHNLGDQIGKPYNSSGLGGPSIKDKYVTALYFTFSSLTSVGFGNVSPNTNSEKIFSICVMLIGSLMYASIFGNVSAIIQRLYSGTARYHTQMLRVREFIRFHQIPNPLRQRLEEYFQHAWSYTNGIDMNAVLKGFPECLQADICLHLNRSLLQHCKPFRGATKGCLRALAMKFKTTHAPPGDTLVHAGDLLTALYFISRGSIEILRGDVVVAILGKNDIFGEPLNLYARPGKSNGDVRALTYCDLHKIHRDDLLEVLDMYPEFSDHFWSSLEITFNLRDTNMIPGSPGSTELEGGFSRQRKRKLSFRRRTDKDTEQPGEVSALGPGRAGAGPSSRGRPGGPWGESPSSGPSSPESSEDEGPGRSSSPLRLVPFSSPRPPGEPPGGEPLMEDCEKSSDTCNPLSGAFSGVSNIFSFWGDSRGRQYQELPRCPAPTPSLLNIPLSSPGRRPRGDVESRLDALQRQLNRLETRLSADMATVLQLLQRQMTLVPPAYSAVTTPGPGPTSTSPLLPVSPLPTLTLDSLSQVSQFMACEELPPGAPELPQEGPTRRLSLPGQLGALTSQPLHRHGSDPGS

SMILES	hERG current change (%, negative = inhibition) at 10uM [%]
CCCCn1c(N)c(N(CCC(C)C)C(=O)c2ccc([N+](=O)[O-])s2)c(=O)[nH]c1=O	-51.1
CC(C)Sc1nc2c(c(=O)[nH]c(=O)n2C)n1Cc1ccc(Cl)cc1	-13.3
COc1cccc(C2NC(=O)NC(C)=C2C(=O)Nc2ccc(C)cc2)c1OC (stereo not shown)	-6.16
CCc1ccccc1NC(=O)CCS(=O)(=O)c1ccc(OC)cc1	7.48
CCOC(=O)CSc1nc2c(c(=O)[nH]c(=O)n2C)n1C/C=C(/C)Cl	-43.7
N#Cc1ccsc1NC(=O)c1ccc(Cl)c([N+](=O)[O-])c1	21
O=[N+]([O-])c1ccc2c(c1)OCCOCCOCCOCCOCCOCCO2	-64.1
CCOC(=O)CSc1ncc(-c2ccccc2)nn1	-6.58
CN(C(=S)NC(=O)/C=C/c1ccc(F)cc1)C1CCCCC1	4.54
S=c1[nH]nc(COc2ccccc2)n1/N=C/c1ccc(Cl)cc1	22.4
COc1ccccc1NC(=O)Cn1c(=O)oc2cc(S(=O)(=O)N3CCCC3)ccc21	16.6
CC(CCN1CCN(c2ccc(F)cc2)CC1)c1ccccc1 (stereo not shown)	-64.3
O=C(OCCCOC(=O)c1ccc(O)cc1)c1ccc(O)cc1	-17.3
COCCCNC(=O)CSc1nc2cc(C(=O)NCCOC)ccc2c(=O)n1Cc1ccc2c(c1)OCO2	-4.37
COc1cccc(CN2CCN(Cc3cc4ccccc4[nH]3)CC2CCO)c1 (stereo not shown)	-59.7
COCCCNC(=O)c1cc(-c2cccnc2)nc2ccccc12	16.6
CN=c1sc2ccccc2n1CC(O)COc1ccccc1 (stereo not shown)	-57.5
CCOC(=O)N1CCc2c(sc(NC(=O)Cc3ccccc3)c2C(=O)c2ccc(OC)cc2)C1	13.7
O=C(CCC1CCCC1)NCCS(=O)(=O)N1CCN(c2ccccc2)CC1	-12.9
Cc1ccccc1C1CC(c2ccc(F)cc2)Nc2nc(N)nn21 (stereo not shown)	-27.2

SMILES	hERG current change (%, negative = inhibition) at 10uM [%]
O=C(NC1CN2CCC1CC2)c1cccc(Cl)c1 (stereo not shown)	3.72
N/C(=N\OC(=O)Cc1ccc([N+](=O)[O-])cc1)c1cccc(Br)c1	3.08
Cc1nn(S(=O)(=O)c2cccc([N+](=O)[O-])c2)c(C)c1Br	10.7
CCc1noc(C)c1C(=O)Nc1ccc(S(=O)(=O)N2CCCCC2)cc1	-7.54
CC(C)(C)OC(=O)N1CCC(c2cc(-c3cccs3)n[nH]2)CC1	-1.2
Cc1ccc(CNC(=O)c2cc3c(=O)n4ccccc4nc3n(Cc3ccco3)c2=N)cc1	-75.5
Cl.OC(COc1ccccc1)CN1CCC(Cc2ccccc2)CC1 (stereo not shown)	-79.3
CC(C)(C)c1cc(CCC(=O)NCc2ccccn2)cc(C(C)(C)C)c1O	-10.1
CCc1c(C)nc(N)nc1N1N=C1SC(C(C)=O)C(C)=O	27.8
CN(CC(=O)Nc1ccccc1Br)C(=O)c1cccn1C	16.2
Cc1ccc(S(=O)(=O)NCCC(=O)OCC(=O)N(C)c2ccccc2)cc1	4.35
CN1CCN(c2ccc(C(N)=O)cc2[N+](=O)[O-])CC1	7.57
CCOc1ccccc1N1CCN(C(=O)CNC(=O)c2ccccc2F)CC1	-51.1
CC(C)N1C(=O)CCC1C(=O)NCCc1ccccc1 (stereo not shown)	-6.11
CCN(CC(=O)NCc1ccc(F)cc1)CC(O)COCc1cccc(OC)c1 (stereo not shown)	-60.6
CC(C)C(NC(=O)c1c(F)cccc1F)C(=O)N1CCN(c2ccccc2F)CC1 (stereo not shown)	-1.76
CCCCCOC(=O)C1=C(C)NC(=O)NC1c1ccc(N(C)C)cc1 (stereo not shown)	12.5
CCN(CC)CCn1c(SCC(=O)Nc2cccc(OC)c2)nc2c(sc3ccccc32)c1=O	-69.2
CN(C)c1nccc(N(Cc2ccccc2)Cc2ccccc2)c1C#N	-58.3
Brc1csc(C=Nc2ccc3c(c2)OCCOCCOCCOCCO3)c1	-73.5

SMILES	hERG current change (%, negative = inhibition) at 10uM [%]
CCOC(=O)C1CCN(Cc2nnnn2CCc2ccccc2)CC1	-4.94
C=CCNC(=O)c1onc(CS(=O)(=O)c2cc(C)cc(C)c2)c1C(=O)NCC=C	-8.18
CC1CCN(CC(O)Cn2c3ccccc3c3ccccc32)CC1 (stereo not shown)	-54
O=C(NC(=S)N1C[C@H]2C[C@H](C1)c1cccc(=O)n1C2)c1ccc(Cl)cc1	-8.28
O=C(COc1ccc(Cl)cc1)Nc1ccccc1Cl	3.26
O=C(NCCCN1CCOCC1)c1cc2c(s1)-c1ccccc1OC2	-44.5
Cc1ccnc(-n2c(C)cc(/C=C3\C(=O)NC(=S)N(C)C3=O)c2C)c1	12.9
O=S(=O)(Cc1ccccc1)NCC1CCCN(Cc2ccc(F)c(F)c2)C1 (stereo not shown)	-44.2
O=C1C2CCCN2C(=O)N1CCCN1CCN(c2cccc(Cl)c2)CC1 (stereo not shown)	-2.8
CCN(CC)S(=O)(=O)c1ccc(N2Cc3ccccc3C2=N)cc1	-40.5
O=C(Cn1cnc2ccccc2c1=O)NCCC(=O)N1CCN(c2ccccc2)CC1	-7.6
COc1ccc(NC(=S)NC(NC(=O)CCl)C(Cl)(Cl)Cl)c([N+](=O)[O-])c1 (stereo not shown)	17.2
COc1ccc(CCC(C)NCc2ccc(F)cc2)cc1 (stereo not shown)	-44.8
Cc1cccn2c(=O)c3cc(C(=O)NCC4CCCO4)c(=N)n(CCc4ccccc4)c3nc12 (stereo not shown)	-76.7
CCCCn1c(SCC(=O)N2CCCC2)nc2cc(S(N)(=O)=O)ccc21	9.3
CCOc1cc2[nH]c(=S)n(CCCC(=O)NCc3ccco3)c(=O)c2cc1OCC	-7.08
CN(CC(=O)Nc1ccc2c(c1)OCO2)S(=O)(=O)c1ccc(F)cc1	-4.45
NC1=NC[C@H](Cc2ccccc2)N1CCCCC1CCCCC1	-25.9
